Experiment [1] concerns the target Cytochrome P450 3A4 (Homo sapiens) (UniProt P08684). The experiment in a line: qHTS Assay for Inhibitors and Substrates of Cytochrome P450 3A4 (AID 884). Also: series mostly up to about 57 µM; nearly all actives have a fitted effect of over 50% in size. In short, it runs like this:
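Luminescent readout of luciferin produced by CYP3A4 (20 nM) dealkylation of Luciferin-PPXE, 25 uM (its KM). NADPH-driven reaction ran 60 min at RT after 10 min compound preincubation; data scaled to 57 uM ketoconazole as 100% inhibition.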
For orientation: Quantitative high-throughput screening tests each substance at several concentrations.

Experiment [2] is described as follows: Confirmation and Secondary Assay for Modulators of Hemoglobin Beta Chain Splicing at IVS2 654 locus (AID 910). In short, it runs like this: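 HeLa cells stably carrying EGFP interrupted by mutant beta-globin IVS2-654 intron (CMV-driven) were treated with compound for 2 days at 37C; corrected splicing was scored as total peak GFP intensity per well (488 nm excitation, 500-520 nm emission).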

Experiment [3] in a line: Confirmation and Secondary Assay for Modulators of Hemoglobin Beta Chain Splicing at IVS2 705 locus (AID 930).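 Also: HeLa cells stably expressing the EGFP-705 splicing reporter; GFP fluorescence per well restored by corrected splicing of the IVS2-705 intron in EGFP; series mostly up to about 46 µM.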 In short, it runs like this:
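HeLa cells stably carrying EGFP interrupted by mutant beta-globin intron 2 (IVS2-705) treated 2 days at 37C with compound; 500 nM antisense PNA as control. Correct splicing read as total peak GFP intensity per well by laser-scanning cytometry.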

In experiment [4] the target is Ubiquitin carboxyl-terminal hydrolase 1 (Homo sapiens) (UniProt O94782). The experiment in a line: Inhibitors of USP1/UAF1: Pilot qHTS (AID 504865).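 Also: rhodamine fluorescence freed from ubiquitin-rhodamine substrate followed over time; top concentration of the series differs between compounds; nearly all actives have a fitted effect of over 35% in size.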 In short, it runs like this:
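USP1/UAF1 complex at 1 nM preincubated 15 min at room temperature with compound, then Ub-Rho substrate added at 150 nM final. Fluorescence (480/540 nm) read kinetically in 50 mM HEPES pH 7.8, 0.5 mM EDTA, 1 mM TCEP, 0.1 mg/ml BSA, 0.01% Tween-20.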

Experiment [5] concerns the target Cytochrome P450 3A4 (Homo sapiens) (UniProt P08684). Kind of experiment: qHTS Assay for Activators of Cytochrome P450 3A4 (AID 885). Also: nearly all actives have a fitted effect of over 65% in size. In short, it runs like this:
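Luminescent readout of luciferin formed from 25 uM Luciferin-PPXE (KM level) by 20 nM CYP3A4 in 200 mM KPO4, with 60 min NADPH-driven reaction at room temperature after 10 min compound exposure. Ketoconazole (57 uM) defined 100% inhibition.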

Experiment [6] deals with Mitogen-activated protein kinase 10 (Mus musculus) (UniProt Q61831). The experiment in a line: JNK3 AlphaScreen Assay (AID 530; active = well fitted curve in either direction with a large enough effect, not every such curve was filed as active;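 also: kinase came from lysate of stimulated human HepG2 cells; signal reports phosphorylation of biotinylated GST-cJun 1-79 at Ser73 with 10 µM ATP; series mostly up to about 57 µM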). In short, it runs like this:
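Phosphorylation of biotinylated GST-cJun(1-79) at Ser73 is measured by AlphaScreen proximity luminescence. Enzyme is JNK3 in HepG2 lysates activated with interleukin-1beta and tumor necrosis factor alpha; ATP is 10 uM final.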

Experiment [7] has as its target 3',5'-cyclic-AMP phosphodiesterase 4B (Homo sapiens) (UniProt Q07343). The experiment in a line: qHTS Assay for Inhibitors of PDE-IV (AID 607; active = well fitted activation curve with a large enough effect in the main read-out, with a control signal flat, not every such curve was filed as active). In short, it runs like this: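 Cell-based read-out of cAMP via a modified cyclic nucleotide-gated channel and membrane potential dye (535/590 nm) in HEK293 cells expressing PDE4 endogenously. Compounds tested up to 22.9 uM final; 100 uM RO 20-1724 reference.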

Data on 38 molecules can be found in PubChem BioAssay (NCATS).

Records with an inconclusive call do not appear. Where a call stands in place of a potency, no number is given. The source made the active and inactive calls. Unless noted, calls follow the shape of the dose curve; as a rule, active = well fitted curve in the direction sought with a large enough effect; inconclusive = small, poorly fitted or top-dose-only effect, or another doubt; inactive = no such curve, though single readings can be large; an effect the other way counts as inactive or inconclusive.

3',5'-cyclic-AMP phosphodiesterase 4B (Homo sapiens), sequence (Q07343 whole entry, looked up): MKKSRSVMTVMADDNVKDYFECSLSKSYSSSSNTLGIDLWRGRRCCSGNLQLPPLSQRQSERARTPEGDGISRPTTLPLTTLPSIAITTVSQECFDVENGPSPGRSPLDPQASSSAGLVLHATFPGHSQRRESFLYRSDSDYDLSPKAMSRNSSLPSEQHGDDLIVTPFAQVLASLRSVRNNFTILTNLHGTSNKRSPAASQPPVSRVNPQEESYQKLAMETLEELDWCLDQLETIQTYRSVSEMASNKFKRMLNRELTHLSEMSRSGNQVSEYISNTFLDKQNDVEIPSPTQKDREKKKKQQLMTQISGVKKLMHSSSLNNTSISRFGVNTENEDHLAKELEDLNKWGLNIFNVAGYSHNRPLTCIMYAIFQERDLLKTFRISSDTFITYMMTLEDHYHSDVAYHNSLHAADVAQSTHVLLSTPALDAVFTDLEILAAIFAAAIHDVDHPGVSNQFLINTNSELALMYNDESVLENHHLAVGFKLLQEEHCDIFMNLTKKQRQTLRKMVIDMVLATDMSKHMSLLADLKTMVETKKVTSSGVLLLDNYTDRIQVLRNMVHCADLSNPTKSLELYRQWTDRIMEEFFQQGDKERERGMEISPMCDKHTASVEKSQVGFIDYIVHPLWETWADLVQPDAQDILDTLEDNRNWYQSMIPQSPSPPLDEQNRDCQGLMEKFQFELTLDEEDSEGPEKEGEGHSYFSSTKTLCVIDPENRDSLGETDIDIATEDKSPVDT
Cytochrome P450 3A4 (Homo sapiens), sequence (P08684 whole entry, looked up): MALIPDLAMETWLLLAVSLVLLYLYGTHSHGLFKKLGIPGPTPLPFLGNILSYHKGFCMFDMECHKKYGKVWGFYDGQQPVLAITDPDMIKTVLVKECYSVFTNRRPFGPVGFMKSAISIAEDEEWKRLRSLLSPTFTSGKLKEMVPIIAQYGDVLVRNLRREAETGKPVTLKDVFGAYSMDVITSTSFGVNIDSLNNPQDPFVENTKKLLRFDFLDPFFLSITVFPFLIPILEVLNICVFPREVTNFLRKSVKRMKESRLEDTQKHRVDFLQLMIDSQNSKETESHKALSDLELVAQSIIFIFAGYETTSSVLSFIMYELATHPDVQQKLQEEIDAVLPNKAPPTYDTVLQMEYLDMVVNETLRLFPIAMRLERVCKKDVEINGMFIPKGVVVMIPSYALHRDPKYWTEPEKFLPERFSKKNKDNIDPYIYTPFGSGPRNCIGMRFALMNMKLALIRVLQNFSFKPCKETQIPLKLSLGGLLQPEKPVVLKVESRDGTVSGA
Ubiquitin carboxyl-terminal hydrolase 1 (Homo sapiens), sequence (O94782 whole entry, looked up): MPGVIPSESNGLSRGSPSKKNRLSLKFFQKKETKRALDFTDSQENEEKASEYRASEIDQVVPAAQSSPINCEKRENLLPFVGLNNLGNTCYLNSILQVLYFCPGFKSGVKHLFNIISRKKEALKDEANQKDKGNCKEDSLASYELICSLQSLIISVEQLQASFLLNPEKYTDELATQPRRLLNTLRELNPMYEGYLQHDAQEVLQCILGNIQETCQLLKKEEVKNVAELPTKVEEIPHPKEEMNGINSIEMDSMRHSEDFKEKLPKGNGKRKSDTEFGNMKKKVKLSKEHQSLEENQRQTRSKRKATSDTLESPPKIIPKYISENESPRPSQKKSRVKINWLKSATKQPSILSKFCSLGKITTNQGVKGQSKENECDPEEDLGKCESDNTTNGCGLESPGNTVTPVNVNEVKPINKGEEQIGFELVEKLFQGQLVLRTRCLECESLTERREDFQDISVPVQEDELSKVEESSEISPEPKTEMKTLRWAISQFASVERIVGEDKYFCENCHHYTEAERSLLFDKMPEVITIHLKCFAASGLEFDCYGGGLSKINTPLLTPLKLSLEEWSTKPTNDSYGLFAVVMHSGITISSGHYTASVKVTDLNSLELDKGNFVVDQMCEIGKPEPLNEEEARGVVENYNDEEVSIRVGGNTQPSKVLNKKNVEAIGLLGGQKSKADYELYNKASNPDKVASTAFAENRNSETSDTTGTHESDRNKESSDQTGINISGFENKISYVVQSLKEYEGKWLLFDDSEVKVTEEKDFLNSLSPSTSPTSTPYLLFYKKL

Regarding `CC1O[C@@H](O[C@@H]2C(O)C[C@H](O[C@@H]3C(O)C[C@@H](OC4CC[C@@]5(C)C6CC[C@]7(C)C(C8=CC(=O)OC8)CC[C@@]7(O)C6CC[C@@H]5C4)OC3C)OC2C)CC(O)[C@H]1O` (some centres undefined), the Potency result in experiment [1] and in experiment [4] was “inactive” in each case. The result in experiment [2] and in experiment [3] was inactive.

Turning to `Cc1cc(=O)oc2cc(O)c(O)cc12`, the Potency entry in experiment [5] and in experiment [4] was “inactive” in each case. The molecule was classed as inactive in experiment [2] and in experiment [3].

In the case of `CCC1OC(=O)C(C)[C@@H](O[C@H]2C[C@@](C)(OC)C(O)C(C)O2)C(C)[C@@H](O[C@@H]2OC(C)CC(N(C)C)C2O)[C@@](C)(O)CC(C)C2NC(COCCOC)O[C@H](C2C)[C@@]1(C)O` (some centres undefined), the Potency entry in experiment [1] and in experiment [4] was “inactive” throughout. Also, the call in experiment [2] and in experiment [3] was inactive.

Regarding `O=C1OC(C(O)CO)C(O)=C1O` (centres undefined), the Potency entry in experiment [1] and in experiment [4] was “inactive” each time. Also, the call in experiment [3] was inactive.

For `COc1ccc(C2COc3c(ccc(O)c3OC)C2)c(OC)c1O` (centres undefined), the Potency entry in experiment [5] and in experiment [4] was “inactive” each time. For the same molecule, the result in experiment [2] and in experiment [3] was inactive.

`CC1CC2C(C(O)C[C@]3(C)C2CC[C@]3(O)C(=O)CO)[C@]2(C)C=CC(=O)C=C12` (some centres undefined): the Potency entry in experiment [5] and in experiment [4] was “inactive” throughout. Moreover, the molecule was called inactive in experiment [2] and in experiment [3].

As for `Cn1c(=O)[nH]c(=O)c2[nH]cnc21`, the Potency result in experiment [1] and in experiment [4] was “inactive” throughout. In addition, the molecule was called inactive in experiment [2] and in experiment [3].

Take `C=C1C(=O)C23C(O)C1CCC2[C@]12COC3(O)C(O)C1C(C)(C)CC[C@H]2O` (some centres undefined): the Potency entry in experiment [1] and in experiment [4] was “inactive” throughout. Besides, in experiment [3], the molecule was classed as inactive.

Turning to `CO[C@@]1(NC(=O)Cc2cccs2)C(=O)N2C(C(=O)O)=C(COC(N)=O)CSC21` (some centres undefined), the Potency entry in experiment [1] and in experiment [4] was “inactive” in each case. The molecule was classed as inactive in experiment [2] and in experiment [3].

As for `COc1cc(OC)c2c(=O)c(-c3ccccc3)c(C)oc2c1OC`, the Potency entry in experiment [5] and in experiment [4] was “inactive” in each case. Moreover, the result in experiment [2] and in experiment [3] was inactive.

In the case of `COC(=O)[C@@]1(Cc2ccccc2)[C@H]2c3cc(C(=O)N(C)C)n(CCSCCO)c3C[C@H]2CN1C(=O)c1ccccc1`, the outcome in experiment [6] and in experiment [7] was inactive.

As for `COC(=O)[C@@]1(Cc2ccc(OC)cc2)[C@H]2c3cc(C(=O)N(C)C)n(Cc4ccc(OC(F)(F)F)cc4)c3C[C@H]2CN1C(=O)c1ccccc1`, the molecule was classed as inactive in experiment [6] and in experiment [7].

Take `COc1ccc(CNC(=O)[C@H](C)[C@H]2C[C@]2(C)[C@H](NC(=O)OCc2ccccc2)c2ccccc2)cc1OC`: the molecule was classed as inactive in experiment [6] and in experiment [7].

`COC(=O)[C@@]1(Cc2ccccc2)[C@H]2c3cc(C(=O)N(C)C)n(Cc4ccc(S(C)(=O)=O)cc4)c3C[C@H]2CN1C(=O)c1ccccc1`: the result in experiment [6] and in experiment [7] was inactive.

As for `C[C@@H](C(=O)N[C@@H](CO)Cc1ccccc1)[C@H]1C[C@]1(C)[C@H](NC(=O)OCc1ccccc1)c1ccccc1`, the call in experiment [6] and in experiment [7] was inactive.

Take `COC(=O)[C@@]1(Cc2ccc(F)cc2)[C@H]2c3cc(C(=O)N(C)C)n(CCc4ccc(OC)c(Br)c4)c3C[C@H]2CN1C(=O)c1ccccc1`: the call in experiment [6] and in experiment [7] was inactive.

As to `O=C(NCC1CC1)[C@H]1C[C@@H]1[C@H](NP(=O)(c1ccccc1)c1ccccc1)c1ccccc1`, the result in experiment [6] and in experiment [7] was inactive.

For `COC(=O)[C@@]1(Cc2ccc(F)cc2)[C@H]2c3cc(C(=O)N(C)C)n(Cc4ccccn4)c3C[C@H]2CN1C(=O)c1ccccc1`, the call in experiment [6] and in experiment [7] was inactive.

Consider `CC(C)c1ccc2c([Si](C)(C)C)c3c(nc2c1)-c1cccc(=O)n1C3`, for which the outcome in experiment [6] and in experiment [7] was inactive.

As for `C[C@@H](C(=O)NCC1CC1)[C@H]1C[C@]1(C)[C@H](NC(=O)OCc1ccccc1)c1ccccc1`, the molecule was called inactive in experiment [6] and in experiment [7].

On to `COC(=O)[C@@]1(Cc2ccc(OC)cc2)[C@H]2c3cc(C(=O)N(C)C)n(Cc4ccc(C(F)(F)F)nc4)c3C[C@H]2CN1C(=O)c1ccccc1`, for which the molecule was called inactive in experiment [6] and in experiment [7].

As for `COC(=O)[C@@]1(Cc2ccc(OC)cc2)[C@H]2c3cc(C(=O)N(C)C)n(CCSCCO)c3C[C@H]2CN1C(=O)c1ccccc1`, the molecule was classed as inactive in experiment [6] and in experiment [7].

With `CCC/C=C(\CCC)C(NC(=O)OCC(C)C)c1ccccc1` (centres undefined), the outcome in experiment [6] and in experiment [7] was inactive.

As to `COC(=O)[C@@]1(Cc2ccccc2)[C@H]2c3cc(C(=O)N(C)C)n(Cc4ccc(OC)c(OC)c4)c3C[C@H]2CN1C(=O)c1ccccc1`, the molecule was classed as inactive in experiment [6] and in experiment [7].

For `COC(=O)[C@@]1(Cc2ccc(F)cc2)[C@H]2c3cc(C(=O)N4CCCC4)n(CCc4c[nH]c5cc(F)ccc45)c3C[C@H]2CN1C(=O)c1ccccc1`, the molecule was called inactive in experiment [6] and in experiment [7].

Turning to `COC(=O)[C@@]1(Cc2ccc(F)cc2)[C@H]2c3cc(C(=O)N(C)C)n(CCN4CCOCC4)c3C[C@H]2CN1C(=O)c1ccccc1`, the call in experiment [6] and in experiment [7] was inactive.

With `O=C(NCc1ccccn1)[C@@H]1C[C@H]1[C@@H](NP(=O)(c1ccccc1)c1ccccc1)c1ccccc1`, the outcome in experiment [6] and in experiment [7] was inactive.

For `COC(=O)[C@@]1(Cc2ccc(F)cc2)[C@H]2c3cc(C(=O)N(C)C)n(Cc4ccc(OC(F)(F)F)cc4)c3C[C@H]2CN1C(=O)c1ccccc1`, the molecule was classed as inactive in experiment [6] and in experiment [7].

For `Cc1cc(CNC(=O)[C@H](C)[C@H]2C[C@]2(C)[C@H](NC(=O)OCc2ccccc2)c2ccccc2)nn1C`, the outcome in experiment [6] and in experiment [7] was inactive.

For `C[C@@H](C(=O)Nc1ccc2ccccc2c1)[C@@H]1C[C@@]1(C)[C@@H](NC(=O)c1ccccc1)c1ccccc1`, the call in experiment [6] and in experiment [7] was inactive.

As for `COC(=O)[C@@]1(Cc2ccccc2)[C@@H]2[C@@H](CC(=O)[C@H]2CC(=O)C(=O)N(C)C)CN1C(=O)c1ccccc1`, the result in experiment [6] and in experiment [7] was inactive.

In the case of `Cc1cc(CNC(=O)[C@H](C)[C@@H]2C[C@@]2(C)[C@@H](NC(=O)OCc2ccccc2)c2ccccc2)nn1C`, the call in experiment [6] and in experiment [7] was inactive.

Consider `C[C@@H](C(=O)Nc1ccc2ccccc2c1)[C@H]1C[C@]1(C)[C@H](NC(=O)c1cccnc1)c1ccccc1`, for which the call in experiment [6] and in experiment [7] was inactive.

With `Cc1ccc(CNC(=O)[C@@H]2C[C@H]2[C@@H](NP(=O)(c2ccccc2)c2ccccc2)c2ccccc2)o1`, the molecule was classed as inactive in experiment [6] and in experiment [7].

Consider `COC(=O)[C@@]1(Cc2ccccc2)[C@H]2c3cc(C(=O)N4CCCC4)n(Cc4ccccc4)c3C[C@H]2CN1C(=O)c1ccccc1`, for which the result in experiment [6] and in experiment [7] was inactive.

For the molecule `COC(=O)[C@@]1(Cc2ccc(F)cc2)[C@H]2c3cc(C(=O)N4CCCC4)n(Cc4cc(C)n(C)n4)c3C[C@H]2CN1C(=O)c1ccccc1`, the call in experiment [6] and in experiment [7] was inactive.

Turning to `Cc1cc(C(=O)N[C@H](c2ccccc2)[C@@]2(C)C[C@@H]2[C@@H](C)C(=O)Nc2ccc3ccccc3c2)no1`, the outcome in experiment [6] and in experiment [7] was inactive.

Turning to `C[C@@H](C(=O)Nc1ccc2ccccc2c1)[C@@H]1C[C@@]1(C)[C@@H](NC(=O)c1cccnc1)c1ccccc1`, the call in experiment [6] and in experiment [7] was inactive.
